# Screens from PubChem.
# Shown is part of a subset that was picked to be rich in hits.
# Dicer inh – human Dicer pre-microRNA cleavage inhibition; Q9UPY3; cat-ELCCA pre-miR-21 Dicer processing, chemiluminescence; active compounds read high; z-score at 25 µM; 6% of 47,000 active; AID 1347074; in the data active = z-score above about 3, passing the limit was not always enough;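 also: plate controls were vehicle for no effect and no enzyme for full effect; higher signal means more uncleaved substrate so more Dicer inhibition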
# Target sequence (Q9UPY3 whole entry, looked up): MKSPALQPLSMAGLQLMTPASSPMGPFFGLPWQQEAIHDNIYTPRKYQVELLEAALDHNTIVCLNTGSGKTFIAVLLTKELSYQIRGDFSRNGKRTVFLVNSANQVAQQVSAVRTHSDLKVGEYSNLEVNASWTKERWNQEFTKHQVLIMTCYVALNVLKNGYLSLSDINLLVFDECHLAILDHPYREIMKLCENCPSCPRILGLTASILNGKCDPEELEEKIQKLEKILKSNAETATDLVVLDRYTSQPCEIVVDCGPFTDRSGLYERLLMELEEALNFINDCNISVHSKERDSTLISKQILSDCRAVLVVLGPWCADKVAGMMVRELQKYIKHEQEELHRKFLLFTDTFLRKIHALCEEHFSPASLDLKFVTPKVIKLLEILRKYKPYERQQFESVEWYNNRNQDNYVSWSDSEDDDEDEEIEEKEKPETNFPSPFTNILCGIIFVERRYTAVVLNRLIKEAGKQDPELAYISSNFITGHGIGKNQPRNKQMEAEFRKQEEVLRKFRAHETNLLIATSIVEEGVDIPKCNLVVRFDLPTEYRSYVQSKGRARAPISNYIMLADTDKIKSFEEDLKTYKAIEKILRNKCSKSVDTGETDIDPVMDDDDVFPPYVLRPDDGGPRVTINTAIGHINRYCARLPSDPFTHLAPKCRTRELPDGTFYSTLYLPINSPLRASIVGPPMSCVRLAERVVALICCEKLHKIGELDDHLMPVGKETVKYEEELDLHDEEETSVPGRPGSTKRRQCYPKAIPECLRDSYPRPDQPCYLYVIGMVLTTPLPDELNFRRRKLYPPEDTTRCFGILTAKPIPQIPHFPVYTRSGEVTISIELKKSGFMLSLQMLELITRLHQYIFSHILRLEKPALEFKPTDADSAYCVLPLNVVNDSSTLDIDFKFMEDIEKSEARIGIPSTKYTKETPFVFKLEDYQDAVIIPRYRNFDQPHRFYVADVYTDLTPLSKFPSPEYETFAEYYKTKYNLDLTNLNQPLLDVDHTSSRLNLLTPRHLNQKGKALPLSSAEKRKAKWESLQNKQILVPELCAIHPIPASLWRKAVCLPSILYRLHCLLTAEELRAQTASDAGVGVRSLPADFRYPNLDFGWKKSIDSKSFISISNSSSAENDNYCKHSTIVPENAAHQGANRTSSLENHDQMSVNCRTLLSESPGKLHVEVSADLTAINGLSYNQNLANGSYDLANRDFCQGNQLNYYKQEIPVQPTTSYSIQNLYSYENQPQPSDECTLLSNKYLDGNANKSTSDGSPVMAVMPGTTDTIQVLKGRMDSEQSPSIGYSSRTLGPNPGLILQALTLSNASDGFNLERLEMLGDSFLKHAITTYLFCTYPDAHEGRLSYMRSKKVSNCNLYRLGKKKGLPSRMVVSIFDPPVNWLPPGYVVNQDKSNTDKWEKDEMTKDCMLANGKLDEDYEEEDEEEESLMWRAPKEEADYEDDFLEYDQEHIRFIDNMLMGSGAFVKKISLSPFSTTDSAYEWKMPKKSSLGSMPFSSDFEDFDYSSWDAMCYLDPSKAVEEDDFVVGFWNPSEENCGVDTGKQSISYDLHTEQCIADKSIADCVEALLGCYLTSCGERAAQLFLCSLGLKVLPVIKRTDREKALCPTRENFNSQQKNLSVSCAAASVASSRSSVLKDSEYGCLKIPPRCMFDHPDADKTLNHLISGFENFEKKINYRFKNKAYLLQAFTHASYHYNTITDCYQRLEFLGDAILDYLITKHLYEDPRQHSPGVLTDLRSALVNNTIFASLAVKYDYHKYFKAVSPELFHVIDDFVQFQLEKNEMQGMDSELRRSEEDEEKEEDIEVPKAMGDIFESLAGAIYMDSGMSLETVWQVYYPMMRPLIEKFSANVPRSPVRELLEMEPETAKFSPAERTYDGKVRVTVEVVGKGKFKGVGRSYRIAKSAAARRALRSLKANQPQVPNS
# * hit, by the source's call.
SMILES,Dicer inh
CN(C(=O)CCCN1C(=O)c2cccc3cccc(c23)C1=O)c1ccccc1,-0.03
O=C(CSc1ccc(C(F)(F)F)cn1)c1cccc(C(F)(F)F)c1,-1.4
CCc1ccc(C2Nc3cccc4cccc(c34)N2)cc1,0.54
O=C1OC(c2cccnc2Oc2ccc(Cl)cc2)=N/C1=C\c1ccc(Cl)cc1,-0.82
COC(=O)c1cc(-c2cccnc2)no1,0.54
CCn1cc(C(=O)O)c(=O)c2cc(F)c(N3CCNCC3)cc21,-0.24
Cc1c(S(=O)(=O)c2ccc(Cl)cc2)csc1C(=O)N1CCN(c2ccc(C(F)(F)F)cn2)CC1,-0.37
COC(=O)c1cc(Cl)ccc1Oc1ccc([N+](=O)[O-])c(Oc2ccc(Cl)cc2C(=O)OC)n1,-0.75
CC1=C(C(=O)Nc2ccc(F)cc2F)C(c2ccc3c(c2)OCO3)C2=C(CC(C)(C)CC2=O)N1 (stereo unspecified),3.1*
Oc1ccc(Cc2nc3ccccc3[nH]2)cc1,0.44
O=C(C1=NOC2(C(=O)c3ccccc3C2=O)C1c1ccccc1)c1ccccc1 (stereo unspecified),3.9*
Cc1nnc(SCC2=NN(c3nc4ccccc4[nH]3)C(=O)C2)s1,3.2*
O=[N+]([O-])c1ccc2c(c1)S(=O)(=O)CC2SCCO (stereo unspecified),2
COc1cccc(Cc2nnc(-c3ccc4c(c3)OCO4)o2)c1,0
CCN(CC)c1ccc(C2CC(=O)C3=C(C2)Nc2ccccc2NC3c2ccco2)cc1 (stereo unspecified),8.2*
C=CCNC(=S)Nc1sc2c(c1C(=O)OCC)CCN(C(=O)OCC)C2,-3.5
Cn1c(-c2ccc(F)cc2)cnc1NCc1cc(Cl)ccc1O,5.6*
CS(=O)(=O)c1sc(Br)c2c1C(=O)CCC2,4.4*
c1ccc2c(c1)nc1n2CN(Cc2ccc3c(c2)OCO3)CN1,3.5*
CCOC(=O)c1oc2cc(O)ccc2c(=O)c1-c1ccc2c(c1)OCCO2,2.6
O=C1OC(c2ccc(Cl)cc2)=N/C1=C/c1cccc([N+](=O)[O-])c1,3.6*
COc1ccccc1-n1cnc2cc(NCc3ccncc3)ccc21,5.3*
CC1=N/C(=C\c2cc(F)cc(F)c2)C(=O)O1,-0.66
CN1CCN(C2=Nc3cc(Cl)ccc3Nc3ccccc32)CC1,20
CSc1nnc2c(n1)OC(C1CC=C(C)CC1C)Nc1ccccc1-2 (stereo unspecified),0.25
SMILES,Dicer inh
COc1ccccc1C(=O)CC1(O)C(=O)N(C(C)C)c2ccccc21 (stereo unspecified),0.81
Cc1cc(SCCS(=O)(=O)CCSc2cc(C)c(Cl)cc2C)c(C)cc1Cl,1.8
CCOC(=O)C1=C(C)NC2=C(C(=O)CC(C)(C)C2)C1c1ccc(OC(C)=O)cc1 (stereo unspecified),6.8*
Cc1oc(-c2ccccc2)cc1C(=O)/C(C#N)=C\c1ccc(OC(F)(F)F)cc1,0.78
Cn1nnnc1SCCNCc1cccc(Br)c1,1.1
Cc1cc(NC(=O)N(C)C)nn1-c1ccccc1,-2.1
CSc1nsc(SCC(=O)NCc2ccco2)n1,-0.97
COc1ccc(CNCc2ccc3c(c2)OCO3)cc1OC,-0.8
CCOC(=O)c1c[nH]c2c(-c3ccccc3)c(C(F)(F)F)sc2c1=O,0.13
O=C(NCC1CCCO1)C1Sc2nnc(-c3ccccc3)n2NC1c1ccc(Cl)cc1 (stereo unspecified),1.7
CCOC(=O)c1cc(C#N)c(N2CCN(S(C)(=O)=O)CC2)nc1C(F)(F)F,-0.43
CCOC(=O)C1CCN(c2cc(C)c(C#N)c3nc4ccccc4n23)CC1,2.2
COc1ccc(-c2nc3cc(NS(=O)(=O)c4ccccc4)ccc3o2)cc1Br,1.1
Cc1cc(/C(N)=N/OC(=O)c2ccccc2)c(-c2ccccc2)o1,-0.45
COc1ccccc1-c1n[nH]c(=S)o1,3.7*
COC(=O)c1c(-c2c(Cl)cccc2Cl)noc1/C=C/N(C)C,-0.53
c1cc(-c2nc3ccccc3o2)nc(-c2nc3ccccc3o2)c1,0.28
CCOC(=O)N1CCN(CC(O)COc2cc(C)cc(C)c2)CC1 (stereo unspecified),2.6
CCCCSCc1nc2c(c(=O)[nH]1)C1(CCCC1)Cc1ccccc1-2,0.7
CS(=O)(=O)NCCSc1nnnn1-c1ccccc1,-0.83
CC(C)c1nnc(NC(=O)Cn2c(=O)oc3ccccc32)s1,0.6
O=C(CSc1nccc(-c2cccs2)n1)Nc1ccccc1,-0.43
Cn1c(=O)c2c(nc(-n3ccnc3)n2Cc2ccc(F)cc2)n(C)c1=O,1.4
COC(=O)C1CCCC(C(=O)OC)C1=O (stereo unspecified),0.03
ClC1=C(CN2CCSCC2)CSc2ccc(Cl)cc21,0.72
Cn1c(=O)c2c(nc(N/N=C/c3ccc(O)cc3)n2Cc2c(Cl)cccc2Cl)n(C)c1=O,4.8
Cc1nc(-c2c(C(=O)NNC(=O)c3ccc(C(F)(F)F)cc3)noc2C)cs1,1.4
